This is an account of results in PubChem BioAssay.

One experiment can be described thus: Primary imaging screen for DUSP6 inhibitors that restore phospho-Erk in transfected HeLa cells, chemical complementation (AID 609). The note with it: HeLa MKP-3 transfected, phospho-Erk imaging KS statistic; measured here: nuclear c-Myc green intensity z-score; at 10 µM; cells stimulated with TPA for 15 min.
Molecule `COCCCNc1nc(-c2ccncc2)nc2ccccc12` yielded a z-score of -0.929.

In turn, `CCOC(=O)c1cc2c(=O)n3ccccc3nc2n(Cc2ccccc2Cl)c1=N` yielded a z-score of 0.973.

Molecule `COc1ccc(N/C=C(\C#N)c2nc3ccccc3n2C)c(OC)c1` registered a z-score of -0.725.

Turning to `Cc1c(C)c2cc(Cl)c(O)c(CN3CCN(C)CC3)c2oc1=O`, the z-score is -0.256.

Regarding `Cc1cc(N2C(=O)C(=O)/C(=C(/O)c3ccccc3)C2c2cccc(Br)c2)no1` (stereo not given), the z-score is -0.11.

As for `CC1=CC(c2ccccc2)n2nc(N3C(=O)C4CC=CCC4C3=O)nc2N1` (stereo not given), the z-score was -0.382.

`O=c1[nH]c(-c2ccccn2)nc2ccccc12`: the z-score was found to be 0.157.

`COc1ccccc1N(Cc1cc2cccc(C)c2[nH]c1=O)C(=O)C(C)C` had a z-score of -1.06.

The molecule `COc1ccc(NCc2cc3ccccc3[nH]c2=O)cc1` gave a z-score of -0.583.

For the molecule `CN1CCN(Cc2c(O)ccc3c(-c4ccccc4)cc(=O)oc23)CC1`, the z-score is -1.09.

On to `COc1ccc(/C(O)=C2/C(=O)C(=O)N(CCN3CCOCC3)C2c2ccccn2)cc1OC` (stereo not given), for which the z-score was -1.41.

Regarding `CC12CCC(C(=O)N(CCC#N)CCC#N)(CC1=O)C2(C)C` (stereo not given), the z-score amounted to 1.07.

`Cc1cccc(C)c1N1C(=O)C2ON(c3ccccc3)C(c3ccncc3)C2C1=O` (stereo not given) gave a z-score of 0.0518.

With `CCCc1cc(=O)oc2c(CN3CCN(C)CC3)c(O)c(Cl)cc12`, the z-score is -0.833.

Take `COCCN(CCOC)C(=O)C12CCC(C)(C(=O)C1)C2(C)C` (stereo not given): the z-score was found to be 2.03.

Molecule `c1ccc(-c2nc(NCC3CCCO3)c3ccccc3n2)nc1` (stereo not given) gave a z-score of -0.891.

`COC(=O)C1=C(C)N=C2SC(C)C(=O)N2C1c1cccs1` (stereo not given) yielded a z-score of -0.39.

Consider `COC(=O)C1=C(C)N=C2SC(C)C(=O)N2C1/C=C/c1ccccc1OC` (stereo not given), for which the z-score turned out to be 0.498.

On to `CCOc1ccc(/C(O)=C2/C(=O)C(=O)N(c3nc(C)c(C)s3)C2c2ccco2)cc1` (stereo not given), for which the z-score was 0.684.

Take `CCN(CC)CCCN1C(=O)C(=O)/C(=C(/O)c2ccc(Cl)cc2)C1c1ccccn1` (stereo not given): the z-score was -1.03.

Regarding `CCc1cc(=O)oc2c(CN3CCCC3)c(O)c(Cl)cc12`, the z-score was -0.243.

`COc1cccc(-c2nc(NC(C)C)c3ccccc3n2)c1O`: the z-score worked out at 0.53.

As to `CCOc1ccc(C2C(C(=O)c3ccc(C)o3)=C(O)C(=O)N2CCN2CCOCC2)cc1OC` (stereo not given), the z-score came to 0.354.

Turning to `Oc1ccccc1-c1nc(NCc2ccco2)c2ccccc2n1`, the z-score was 2.11.

`COc1ccccc1-c1cc(-c2cc(Cl)ccc2O)n[nH]1` showed a z-score of -0.531.

The molecule `N#Cc1nc(-c2ccccc2Cl)oc1N1CCCCC1` yielded a z-score of -2.24.

`CC(C)Cn1nc(NC(=O)C(C)(C)C)c2cc3ccccc3nc21` yielded a z-score of -0.417.

For the molecule `CCO/C(C)=N/n1c2nc3ccccc3nc2c2c(=O)n(CC(C)C)c(C)nc21`, the z-score came out at 0.23.

Take `O=C(NCCCn1ccnc1)C(Cc1ccccc1)N1C(=O)c2ccccc2C1=O` (stereo not given): the z-score was -0.478.

Turning to `O=C(O)CCCCCN1C(=O)CCC1=O`, the z-score is -0.815.

Molecule `CCCSc1nc(C)c(CC(=O)O)c(=O)[nH]1` had a z-score of 0.0307.

As for `COc1cccc(-c2nc(NCCN3CCOCC3)c3ccccc3n2)c1O`, the z-score was -0.437.

`CC1CCCCN1C(=O)C12CCC(C)(/C(=N/O)C1)C2(C)C` (stereo not given) displayed a z-score of 2.22.

`Oc1ccccc1-c1nc(NCCN2CCOCC2)c2ccccc2n1` showed a z-score of 3.56.

`CCC1CCCCN1c1nc(-c2cccc(OC)c2O)nc2ccccc12` (stereo not given) yielded a z-score of 0.187.

Take `COc1ccc(C2C=C(c3ccc(Cl)cc3)Nc3nc(NC(C)=O)nn32)cc1` (stereo not given): the z-score was 0.239.

For `Oc1ccc(Br)cc1-c1cc(-c2ccccc2F)[nH]n1`, the z-score is 2.76.

`C=CCNc1nc(-c2cccc(OC)c2O)nc2ccccc12` yielded a z-score of 0.355.

With `COc1cccc(/C(O)=C2/C(=O)C(=O)N(CCN(C)C)C2c2ccc(Br)cc2)c1` (stereo not given), the z-score worked out at 1.46.

For the molecule `CC1(C)CC(=O)C2=C(C1)Oc1nc3ccccc3cc1C2C(C#N)C#N` (stereo not given), the z-score is -0.642.

The same experiment, now with this note: HeLa MKP-3 transfected, phospho-Erk imaging KS statistic; measured here: nuclear pErk red intensity z-score; at 10 µM; stronger effect = higher value; cells stimulated with TPA for 15 min.
`COCCCNc1nc(-c2ccncc2)nc2ccccc12` gave a z-score of -0.825.

Molecule `CCOC(=O)c1cc2c(=O)n3ccccc3nc2n(Cc2ccccc2Cl)c1=N` had a z-score of 1.09.

With `COc1ccc(N/C=C(\C#N)c2nc3ccccc3n2C)c(OC)c1`, the z-score came out at 2.53.

`Cc1c(C)c2cc(Cl)c(O)c(CN3CCN(C)CC3)c2oc1=O` showed a z-score of 0.789.

In the case of `Cc1cc(N2C(=O)C(=O)/C(=C(/O)c3ccccc3)C2c2cccc(Br)c2)no1` (stereo not given), the z-score was 0.565.

For the molecule `CC1=CC(c2ccccc2)n2nc(N3C(=O)C4CC=CCC4C3=O)nc2N1` (stereo not given), the z-score was -0.0463.

`O=c1[nH]c(-c2ccccn2)nc2ccccc12` returned a z-score of -1.25.

For `COc1ccccc1N(Cc1cc2cccc(C)c2[nH]c1=O)C(=O)C(C)C`, the z-score was -1.74.

Molecule `COc1ccc(NCc2cc3ccccc3[nH]c2=O)cc1` gave a z-score of 0.127.

Take `CN1CCN(Cc2c(O)ccc3c(-c4ccccc4)cc(=O)oc23)CC1`: the z-score amounted to 0.493.

`COc1ccc(/C(O)=C2/C(=O)C(=O)N(CCN3CCOCC3)C2c2ccccn2)cc1OC` (stereo not given): the z-score is 1.12.

`CC12CCC(C(=O)N(CCC#N)CCC#N)(CC1=O)C2(C)C` (stereo not given) came in with a z-score of 1.43.

`Cc1cccc(C)c1N1C(=O)C2ON(c3ccccc3)C(c3ccncc3)C2C1=O` (stereo not given) returned a z-score of -0.286.

Regarding `CCCc1cc(=O)oc2c(CN3CCN(C)CC3)c(O)c(Cl)cc12`, the z-score was -1.37.

`COCCN(CCOC)C(=O)C12CCC(C)(C(=O)C1)C2(C)C` (stereo not given) gave a z-score of 1.23.

`c1ccc(-c2nc(NCC3CCCO3)c3ccccc3n2)nc1` (stereo not given) returned a z-score of -0.309.

For `COC(=O)C1=C(C)N=C2SC(C)C(=O)N2C1c1cccs1` (stereo not given), the z-score was -0.931.

Turning to `COC(=O)C1=C(C)N=C2SC(C)C(=O)N2C1/C=C/c1ccccc1OC` (stereo not given), the z-score was found to be 0.497.

Molecule `CCOc1ccc(/C(O)=C2/C(=O)C(=O)N(c3nc(C)c(C)s3)C2c2ccco2)cc1` (stereo not given) yielded a z-score of 1.89.

Consider `CCN(CC)CCCN1C(=O)C(=O)/C(=C(/O)c2ccc(Cl)cc2)C1c1ccccn1` (stereo not given), for which the z-score amounted to 0.528.

With `CCc1cc(=O)oc2c(CN3CCCC3)c(O)c(Cl)cc12`, the z-score is -0.206.

In turn, `COc1cccc(-c2nc(NC(C)C)c3ccccc3n2)c1O` returned a z-score of 0.295.

`CCOc1ccc(C2C(C(=O)c3ccc(C)o3)=C(O)C(=O)N2CCN2CCOCC2)cc1OC` (stereo not given): the z-score worked out at 0.737.

`Oc1ccccc1-c1nc(NCc2ccco2)c2ccccc2n1` registered a z-score of -0.675.

In turn, `COc1ccccc1-c1cc(-c2cc(Cl)ccc2O)n[nH]1` registered a z-score of -0.306.

`N#Cc1nc(-c2ccccc2Cl)oc1N1CCCCC1` gave a z-score of -0.968.

Consider `CC(C)Cn1nc(NC(=O)C(C)(C)C)c2cc3ccccc3nc21`, for which the z-score came to 1.07.

On to `CCO/C(C)=N/n1c2nc3ccccc3nc2c2c(=O)n(CC(C)C)c(C)nc21`, for which the z-score was 0.00332.

Turning to `O=C(NCCCn1ccnc1)C(Cc1ccccc1)N1C(=O)c2ccccc2C1=O` (stereo not given), the z-score is -0.334.

For the molecule `O=C(O)CCCCCN1C(=O)CCC1=O`, the z-score came out at 0.641.

`CCCSc1nc(C)c(CC(=O)O)c(=O)[nH]1` came in with a z-score of -0.67.

Molecule `COc1cccc(-c2nc(NCCN3CCOCC3)c3ccccc3n2)c1O` showed a z-score of -0.66.

Consider `CC1CCCCN1C(=O)C12CCC(C)(/C(=N/O)C1)C2(C)C` (stereo not given), for which the z-score was found to be 1.3.

Molecule `Oc1ccccc1-c1nc(NCCN2CCOCC2)c2ccccc2n1` had a z-score of -0.549.

Molecule `CCC1CCCCN1c1nc(-c2cccc(OC)c2O)nc2ccccc12` (stereo not given) showed a z-score of 0.757.

`COc1ccc(C2C=C(c3ccc(Cl)cc3)Nc3nc(NC(C)=O)nn32)cc1` (stereo not given) had a z-score of 0.747.

`Oc1ccc(Br)cc1-c1cc(-c2ccccc2F)[nH]n1`: the z-score was -1.37.

In turn, `C=CCNc1nc(-c2cccc(OC)c2O)nc2ccccc12` returned a z-score of 1.19.

Molecule `COc1cccc(/C(O)=C2/C(=O)C(=O)N(CCN(C)C)C2c2ccc(Br)cc2)c1` (stereo not given) registered a z-score of -0.618.

As to `CC1(C)CC(=O)C2=C(C1)Oc1nc3ccccc3cc1C2C(C#N)C#N` (stereo not given), the z-score is -1.04.
